This is an account of results in PubChem BioAssay (NCI).

Assay [1] can be described thus: NCI Yeast Anticancer Drug Screen. Data for the rad50 strain (AID 155).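 Also: 0% = growth of vehicle-only cultures of the same strain.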 The note with it: S. cerevisiae rad50 strain growth inhibition, hits give high values. The gist of the method: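 Compounds were tested on a yeast strain with an engineered DNA damage repair alteration; the reported value is growth inhibition normalised to vehicle treatment.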
A short description of assay [2]: NCI Yeast Anticancer Drug Screen. Data for the mec2-1 strain (AID 157). The note with it: S. cerevisiae mec2-1 strain, hits give high values. The method in brief:
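Growth inhibition is read against vehicle-treated controls after compound exposure of the mec2-1 yeast strain, which is defective in DNA damage repair or cell cycle control.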

Assay [3] in a line: NCI Yeast Anticancer Drug Screen. Data for the sgs1 mgt1 strain (AID 161).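 Also: 0% = growth of cultures given vehicle only.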 The conditions noted are these: S. cerevisiae sgs1 mgt1 strain, hits give high values. The gist of the method:
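Percent growth inhibition was derived by comparing compound-exposed mutant yeast with vehicle-exposed cultures. The strain carries alterations in DNA damage repair.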

Assay [4] in a line: NCI Yeast Anticancer Drug Screen. Data for the cln2 rad14 strain (AID 165).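 Also: 0% = growth equal to vehicle treated cultures.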 The conditions noted are these: S. cerevisiae cln2 rad14 strain, hits give high values. The method in brief: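 Growth inhibition, relative to vehicle-treated controls, is the read-out. The test organism is a yeast strain with defined genetic alterations, cln2 rad14.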
Assay [5] can be described thus: NCI Yeast Anticancer Drug Screen. Data for the bub3 strain (AID 167). The conditions noted are these: S. cerevisiae bub3 mutant strain, hits give high values. The method in brief:
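Growth of a checkpoint-deficient yeast mutant is measured after compound exposure. Values represent inhibition relative to vehicle.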

Assay [6] can be described thus: NCI Yeast Anticancer Drug Screen. Data for the mlh1 rad18 strain (AID 175). The conditions noted are these: S. cerevisiae mlh1 rad18 strain growth inhibition, hits give high values. The method in brief: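 Cells of a genetically altered yeast strain, deficient in DNA damage repair, were treated with compound. Their growth was then compared with that of vehicle-treated cultures to give inhibition.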

Setting [7] is: at 5.0 µM (retest, dose inferred, filed as 0.5).
Setting [8] is: at 50.0 µM (retest, dose inferred, filed as 5.0).

The panel holds about 79,000 compounds, 15% with a hit somewhere; the sample as a whole holds those more often. Unmarked numbers belong to inactive results. Calls of active or inactive are those of the source. Rule as the data show it: active = growth inhibition above about 70%; inactive = the rest.

With `CC(=O)CC1(O)C(=O)Nc2ccc(Br)cc21` (stereo not given), the growth inhibition in assay [1] (setting [7]) was 1%; in assay [1] (setting [8]) it was -2%; in assay [1] (at 50.0 µM), 39%; in assay [2] (setting [7]), 0%; in assay [2] (setting [8]) it was -3%; in assay [2] (at 50.0 µM), 6.3%. Moreover, the growth inhibition in assay [3] (setting [7]) was -2%; in assay [3] (setting [8]), 1%; in assay [3] (at 50.0 µM) it was 10.8%; in assay [4] (setting [7]), -3%; in assay [4] (setting [8]), 8%; in assay [4] (at 50.0 µM), 60.1%. Further, the growth inhibition in assay [5] (setting [7]) was 6%; in assay [5] (setting [8]), 2%; in assay [5] (at 50.0 µM), 0.8%; in assay [6] (setting [7]), -5%; in assay [6] (setting [8]), -8%; in assay [6] (at 50.0 µM) it was 5.25%.

For the compound `O=C(/C=C(/Nc1ccccc1)C(=O)c1ccccc1)c1ccccc1`, the growth inhibition was 3% in assay [1] (setting [7]); 77% (active) in assay [1] (setting [8]); 30.6% in assay [1] (at 50.0 µM); 9% in assay [2] (setting [7]); 96% (active) in assay [2] (setting [8]); 37.2% in assay [2] (at 50.0 µM). The growth inhibition in assay [3] (setting [7]) is 8%; in assay [3] (setting [8]) it was 90% (active); in assay [3] (at 50.0 µM), 68.8%; in assay [4] (setting [7]), 0%; in assay [4] (setting [8]), 39%; in assay [4] (at 50.0 µM), -5.1%. Besides, the growth inhibition in assay [5] (setting [7]) is 13%; in assay [5] (setting [8]), 33%; in assay [5] (at 50.0 µM), 74% (active); in assay [6] (setting [7]), 6%; in assay [6] (setting [8]), 91% (active); in assay [6] (at 50.0 µM), 37.7%.

Take `COC(=O)C(=O)C(=O)C1CCCC(c2ccccc2)C1=O` (stereo not given): the growth inhibition was 1% in assay [1] (setting [7]); 96% (active) in assay [1] (setting [8]); 96.3% (active) in assay [1] (at 50.0 µM); 0% in assay [2] (setting [7]); 97% (active) in assay [2] (setting [8]); 98% (active) in assay [2] (at 50.0 µM). In addition, the growth inhibition in assay [3] (setting [7]) is 1%; in assay [3] (setting [8]), 53%; in assay [3] (at 50.0 µM), 71.6% (active); in assay [4] (setting [7]), 2%; in assay [4] (setting [8]), 98% (active); in assay [4] (at 50.0 µM), 94.8% (active). The growth inhibition was -11% in assay [5] (setting [7]); 98% (active) in assay [5] (setting [8]); 97.8% (active) in assay [5] (at 50.0 µM); -10% in assay [6] (setting [7]); 97% (active) in assay [6] (setting [8]); 96.4% (active) in assay [6] (at 50.0 µM).

As to `O=C(Cc1nc2ccc([N+](=O)[O-])cc2[nH]c1=O)C(=O)Nc1cc(Cl)c(Cl)cc1Cl`, the growth inhibition in assay [1] (setting [7]) is -16%; in assay [1] (setting [8]), -2%; in assay [1] (at 50.0 µM), 8.05%; in assay [2] (setting [7]), -16%; in assay [2] (setting [8]), -7%; in assay [2] (at 50.0 µM), -5.45%. In addition, the growth inhibition in assay [3] (setting [7]) was -7%; in assay [3] (setting [8]), -15%; in assay [3] (at 50.0 µM), -6.05%; in assay [4] (setting [7]), -25%; in assay [4] (setting [8]), -6%; in assay [4] (at 50.0 µM), 6.65%. Moreover, the growth inhibition is -16% in assay [5] (setting [7]); 2% in assay [5] (setting [8]); 23.9% in assay [5] (at 50.0 µM); -4% in assay [6] (setting [7]); -13% in assay [6] (setting [8]); 26.1% in assay [6] (at 50.0 µM).

On to `CCOC(=O)C(Cc1ccc(O)c(C=O)c1)NC(C)=O` (stereo not given), for which the growth inhibition was -13% in assay [1] (setting [7]); 7% in assay [1] (setting [8]); -19.7% in assay [1] (at 50.0 µM); -9% in assay [2] (setting [7]); 20% in assay [2] (setting [8]); -7.45% in assay [2] (at 50.0 µM). Besides, the growth inhibition is -22% in assay [3] (setting [7]); 2% in assay [3] (setting [8]); 0.3% in assay [3] (at 50.0 µM); 3% in assay [4] (setting [7]); 39% in assay [4] (setting [8]); -8.75% in assay [4] (at 50.0 µM). Further, the growth inhibition in assay [5] (setting [7]) is -1%; in assay [5] (setting [8]), 3%; in assay [5] (at 50.0 µM), 0.05%; in assay [6] (setting [7]), -7%; in assay [6] (setting [8]), -10%; in assay [6] (at 50.0 µM), -1.55%.

Consider `COc1ccc(N=Nc2ccc3oc(=O)c(C(=O)Nc4ccc(OC)cc4)cc3c2)cc1`, for which the growth inhibition in assay [1] (setting [7]) was 24%; in assay [1] (setting [8]), 97% (active); in assay [1] (at 50.0 µM), 94.8% (active); in assay [2] (setting [7]), 14%; in assay [2] (setting [8]) it was 97% (active); in assay [2] (at 50.0 µM), 95.3% (active). For the same compound, the growth inhibition is 14% in assay [3] (setting [7]); 98% (active) in assay [3] (setting [8]); 95.5% (active) in assay [3] (at 50.0 µM); 26% in assay [4] (setting [7]); 94% (active) in assay [4] (setting [8]); 94.3% (active) in assay [4] (at 50.0 µM). Further, the growth inhibition in assay [5] (setting [7]) was -25%; in assay [5] (setting [8]), 92% (active); in assay [5] (at 50.0 µM), 95.3% (active); in assay [6] (setting [7]), 36%; in assay [6] (setting [8]) it was 97% (active); in assay [6] (at 50.0 µM), 95.1% (active).

As for `COC1C(N)C(OC2C(Oc3cccc4c(O)c5c(=O)oc6ccc(C)c7c(=O)oc(c34)c5c67)OC(C)C(O)C2(C)O)OC(C)C1O` (stereo not given), the growth inhibition in assay [1] (setting [7]) was 12%; in assay [1] (setting [8]), 48%; in assay [1] (at 50.0 µM) it was 26.8%; in assay [2] (setting [7]) it was -6%; in assay [2] (setting [8]), 8%; in assay [2] (at 50.0 µM), 20.3%. In addition, the growth inhibition was 29% in assay [3] (setting [7]); 32% in assay [3] (setting [8]); 23.1% in assay [3] (at 50.0 µM); 8% in assay [4] (setting [7]); 36% in assay [4] (setting [8]); 32% in assay [4] (at 50.0 µM). Also, the growth inhibition was 19% in assay [5] (setting [7]); 30% in assay [5] (setting [8]); 19.4% in assay [5] (at 50.0 µM); 11% in assay [6] (setting [7]); 15% in assay [6] (setting [8]); 60.4% in assay [6] (at 50.0 µM).

For the compound `CCc1cc(-c2ccco2)c(C#N)c(=S)n1C1OC(COC(C)=O)C(OC(C)=O)C(OC(C)=O)C1OC(C)=O` (stereo not given), the growth inhibition is -2% in assay [1] (setting [7]); -6% in assay [1] (setting [8]); 3.05% in assay [1] (at 50.0 µM); -15% in assay [2] (setting [7]); -7% in assay [2] (setting [8]); 8.2% in assay [2] (at 50.0 µM). Also, the growth inhibition in assay [3] (setting [7]) is -1%; in assay [3] (setting [8]), 6%; in assay [3] (at 50.0 µM), -19.4%; in assay [4] (setting [7]) it was 4%; in assay [4] (setting [8]), 22%; in assay [4] (at 50.0 µM), 8.6%. The growth inhibition is 7% in assay [5] (setting [7]); 21% in assay [5] (setting [8]); -0.25% in assay [5] (at 50.0 µM); -14% in assay [6] (setting [7]); 5% in assay [6] (setting [8]); 34.1% in assay [6] (at 50.0 µM).

As to `COc1cc(C2=NCCO2)cc(OC)c1OC`, the growth inhibition was -158% in assay [1] (setting [7]); -155% in assay [1] (setting [8]); 9.4% in assay [1] (at 50.0 µM); -45% in assay [2] (setting [7]); -52% in assay [2] (setting [8]); -5.5% in assay [2] (at 50.0 µM). The growth inhibition was -62% in assay [3] (setting [7]); -60% in assay [3] (setting [8]); -3.85% in assay [3] (at 50.0 µM); -59% in assay [4] (setting [7]); -62% in assay [4] (setting [8]); 61.9% in assay [4] (at 50.0 µM). The growth inhibition in assay [5] (setting [7]) was -67%; in assay [5] (setting [8]) it was -79%; in assay [5] (at 50.0 µM), 0.55%; in assay [6] (setting [7]), -196%; in assay [6] (setting [8]), -117%; in assay [6] (at 50.0 µM), 3.95%.

With `CC(=O)NC1CCCCC1CC1CCCCC1` (stereo not given), the growth inhibition in assay [1] (setting [7]) was -146%; in assay [1] (setting [8]), -23%; in assay [1] (at 50.0 µM), 19.2%; in assay [2] (setting [7]) it was -48%; in assay [2] (setting [8]), -44%; in assay [2] (at 50.0 µM), 20.1%. Besides, the growth inhibition in assay [3] (setting [7]) is -63%; in assay [3] (setting [8]), -32%; in assay [3] (at 50.0 µM), 35.8%; in assay [4] (setting [7]), -57%; in assay [4] (setting [8]), -52%; in assay [4] (at 50.0 µM), 79.2% (active). The growth inhibition in assay [5] (setting [7]) was -68%; in assay [5] (setting [8]), -49%; in assay [5] (at 50.0 µM), 24%; in assay [6] (setting [7]) it was -125%; in assay [6] (setting [8]), -138%; in assay [6] (at 50.0 µM) it was 16.9%.
